Mdm2 MdmX PPI – human Mdm2/MdmX binding inhibition | O15151+Q00987 | AID 485346 | inhibition, % at 8 µM | actives 3% (n = 330,000) | SaOS-2 split-luciferase Mdm2/MdmX complementation, luminescence;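 active means inhibition of at least 50% at 8 µM in the primary screen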
Target sequence (O15151 whole entry, looked up): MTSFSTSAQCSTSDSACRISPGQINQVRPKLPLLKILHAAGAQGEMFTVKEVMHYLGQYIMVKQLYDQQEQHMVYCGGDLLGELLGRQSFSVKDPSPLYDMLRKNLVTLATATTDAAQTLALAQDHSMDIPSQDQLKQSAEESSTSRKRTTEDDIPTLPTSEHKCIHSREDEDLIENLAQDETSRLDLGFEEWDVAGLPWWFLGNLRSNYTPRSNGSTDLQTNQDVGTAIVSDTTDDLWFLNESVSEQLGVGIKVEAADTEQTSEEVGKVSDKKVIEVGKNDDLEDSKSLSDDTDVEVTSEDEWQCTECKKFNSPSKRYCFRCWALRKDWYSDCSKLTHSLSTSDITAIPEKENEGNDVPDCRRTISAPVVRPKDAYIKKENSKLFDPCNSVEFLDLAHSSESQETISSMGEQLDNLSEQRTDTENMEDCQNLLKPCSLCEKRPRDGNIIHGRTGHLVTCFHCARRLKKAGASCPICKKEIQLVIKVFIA
Target sequence (Q00987 whole entry, looked up): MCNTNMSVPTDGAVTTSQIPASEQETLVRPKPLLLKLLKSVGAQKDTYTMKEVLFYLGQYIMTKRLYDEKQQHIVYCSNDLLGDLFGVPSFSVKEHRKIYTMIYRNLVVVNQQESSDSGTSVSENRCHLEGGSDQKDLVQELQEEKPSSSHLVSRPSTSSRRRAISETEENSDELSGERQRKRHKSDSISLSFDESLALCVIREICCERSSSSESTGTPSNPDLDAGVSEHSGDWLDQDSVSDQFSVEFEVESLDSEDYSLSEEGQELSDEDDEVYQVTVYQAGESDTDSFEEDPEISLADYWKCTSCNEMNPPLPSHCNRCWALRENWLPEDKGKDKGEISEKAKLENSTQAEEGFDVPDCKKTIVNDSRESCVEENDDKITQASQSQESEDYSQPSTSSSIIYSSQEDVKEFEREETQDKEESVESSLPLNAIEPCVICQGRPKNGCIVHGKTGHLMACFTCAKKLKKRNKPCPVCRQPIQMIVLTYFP
MPTP block – permeability transition pore inhibition | isolated mouse mitochondria, Ca2+ swelling absorbance, 30 min | inhibition, % at 10 µM | actives 1.4% (n = 360,000);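 active means inhibition of 50% or more, scaled per plate between neutral and stimulator controls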;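 further: 0% = DMSO wells given calcium and 100% = 1 mM EGTA wells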
SKKanGAS inh – SKKanGAS growth inhibition; AID 1662; S. pyogenes SKKanGAS, kanamycin growth, BacTiter-Glo, 6 h; actives 1.3% (n = 300,000); inhibition, % at 7.5 µM;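 active means mean replicate score, as percent of positive control median, at least 50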;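 further: strain carries kanamycin resistance gene driven by streptokinase promoter and grows in 40 µg/ml kanamycin; loss of luminescence reflects streptokinase promoter inhibition or plain growth inhibition; 0% = median of DMSO wells and 100% = positive control at its reference dose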
GRIN3A LBD mod – modulates the human NR3A ligand-binding domain; NR3A LBD differential scanning fluorimetry, Tm shift; 0% = protein alone, 100% = glycine-bound protein; actives 2.5% (n = 340,000); Tm shift relative to glycine control, % at 25 µM; AID 1259313;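 active means melting temperature shift of at least 10% of the positive control shift, at one fixed dose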
CSC inhib – blocks cancer stem cells | cancer stem cell-like cells viability, luminescence | inhibition, % at 7.5 µM | actives 1.1% (n = 300,000) | AID 2717; in the data active means inhibition above about 75%; tested in HMLE shEcad cells
Beta cell apopt – beta cell apoptosis inhibition; INS-1E cytokine-induced death, ATP luminescence, 48 h; percent of positive-control rescue, neutral wells zero; protection from apoptosis, % (concentration not given with the values); actives 0.8% (n = 300,000); AID 435005;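 active means Every replicate reaches about 75%, or at least half do and their mean reaches it too, limit read from the data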;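 further: 0% = cytokine-treated negative control wells and 100% = positive control rescue; higher means more ATP so stronger rescue from cytokine killing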
* hit, by the source's call. Only some compounds are listed: those with a hit (about 6.9% of all), similar ones and a draw of the others.

How did Nc1[nH]n2c(=O)c3c(nc2c1N=Nc1ccccc1)CCCC3 do in these assays?
Mdm2 MdmX PPI: 47; MPTP block: -1; SKKanGAS inh: 2; GRIN3A LBD mod: -2; Beta cell apopt: 28

What do the screens show for `Cc1nn(-c2ccccc2)c(C)c1/C=N/NC(=O)c1cc(-c2cccc3ccccc23)n[nH]1`?
Mdm2 MdmX PPI: 46; MPTP block: -5; SKKanGAS inh: 51*; GRIN3A LBD mod: 1; CSC inhib: 60; Beta cell apopt: 8

How did Cc1ccc(-c2ocnc2C(=O)Nc2nc(C)cs2)cc1 do in these assays?
Mdm2 MdmX PPI: -3; MPTP block: 0; SKKanGAS inh: 7; GRIN3A LBD mod: -2; CSC inhib: 14; Beta cell apopt: -1

Results for Cc1cccc(C)c1Nc1ncnc2ccccc12 ?
Mdm2 MdmX PPI: -14; MPTP block: -2; SKKanGAS inh: 1; GRIN3A LBD mod: 5; CSC inhib: -6

Results for CCOC(=O)c1c(N)sc2c1CCN(CCc1ccccc1)C2 ?
Mdm2 MdmX PPI: 0; MPTP block: 1; SKKanGAS inh: 0; GRIN3A LBD mod: 0; CSC inhib: -4; Beta cell apopt: -3

How did NS(=O)(=O)c1ccc(NC(=S)N2CCN(Cc3ccc(Cl)c(Cl)c3)CC2)cc1 do in these assays?
Mdm2 MdmX PPI: 3; MPTP block: -1; SKKanGAS inh: 4; GRIN3A LBD mod: 25*; CSC inhib: 11; Beta cell apopt: -6

How did O=C(N/N=C/c1c[nH]c2ccccc12)c1cccs1 do in these assays?
Mdm2 MdmX PPI: 14; MPTP block: 0; SKKanGAS inh: -1; GRIN3A LBD mod: 23*; CSC inhib: 7; Beta cell apopt: 3

How did CCc1ccc(OCC(=O)O/N=C(\N)c2ccncc2)c(Br)c1 do in these assays?
Mdm2 MdmX PPI: -159; MPTP block: -1; SKKanGAS inh: -4; GRIN3A LBD mod: 1; CSC inhib: -2; Beta cell apopt: -7

How did Cc1ccc(N(C(=O)c2csnn2)C(C(=O)NC2CCCCC2)c2cccnc2)cc1 (stereo not drawn) do in these assays?
Mdm2 MdmX PPI: 21; MPTP block: 0; SKKanGAS inh: -3; GRIN3A LBD mod: -2; CSC inhib: -9; Beta cell apopt: 3

What do the screens show for `COc1ccc(C(=O)OCC(=O)Nc2nnc(-c3ccccc3)o2)cc1`?
Mdm2 MdmX PPI: 5; MPTP block: -1; SKKanGAS inh: 59*; GRIN3A LBD mod: -2; CSC inhib: 25; Beta cell apopt: 0

Results for O=C(O)CN1C(=O)/C(=C\c2ccccc2OCc2ccc(Cl)cc2)SC1=S ?
Mdm2 MdmX PPI: 19; MPTP block: 6; SKKanGAS inh: 26; GRIN3A LBD mod: 6; CSC inhib: 10; Beta cell apopt: -4

What do the screens show for `CC(Sc1nnc(-c2ccco2)n1C)C(=O)Nc1nccs1` (stereo not drawn)?
Mdm2 MdmX PPI: -15; MPTP block: -1; SKKanGAS inh: 11; GRIN3A LBD mod: 21*; CSC inhib: -2; Beta cell apopt: -3

Results for COc1ccc(OCc2cc(C(=O)N3CCOCC3)no2)c(Cl)c1 ?
Mdm2 MdmX PPI: -77; MPTP block: 0; SKKanGAS inh: 3; GRIN3A LBD mod: 0; CSC inhib: 9; Beta cell apopt: -4

What do the screens show for `COC(=O)C1C(=O)C2=C(CC1C)NC(=O)CC2c1cccc(C)c1` (stereo not drawn)?
Mdm2 MdmX PPI: -7; MPTP block: 1; SKKanGAS inh: 1; GRIN3A LBD mod: 1; CSC inhib: 101*; Beta cell apopt: 13

Results for COc1ccc2c(n1)Sc1nc3ccccc3nc1N2 ?
MPTP block: 2; SKKanGAS inh: 1; GRIN3A LBD mod: 34*; CSC inhib: 53; Beta cell apopt: 10

What do the screens show for `CC(C)(C)c1cc(C(=O)NNc2cccc(Cl)c2)n(Cc2ccccc2)n1`?
Mdm2 MdmX PPI: 17; MPTP block: 30; SKKanGAS inh: 32; GRIN3A LBD mod: 7; CSC inhib: 128*; Beta cell apopt: 23

How did CCOC(=O)c1c(NC(=O)/C=C/C(=O)O)sc(C)c1-c1ccc(C)c(C)c1 do in these assays?
Mdm2 MdmX PPI: 39; MPTP block: -1; SKKanGAS inh: 14; GRIN3A LBD mod: 0; CSC inhib: 55

Results for CCCC/C(O)=C1\C(=O)CC(C)(C)CC1=NCCCCCC(=O)O ?
Mdm2 MdmX PPI: -2; MPTP block: -2; SKKanGAS inh: -6; GRIN3A LBD mod: 1; CSC inhib: -14; Beta cell apopt: 3

What do the screens show for `CCOc1ccc(/C=N/NC(=O)c2nnn(-c3nonc3N)c2COc2ccc(F)cc2)cc1`?
Mdm2 MdmX PPI: 24; MPTP block: 5; SKKanGAS inh: -9; GRIN3A LBD mod: 39*; CSC inhib: -6; Beta cell apopt: 3

How did NS(=O)(=O)c1cccc(NC(=O)COC(=O)c2cc(-c3ccc(Cl)cc3)nc3ccccc23)c1 do in these assays?
Mdm2 MdmX PPI: -23; MPTP block: 1; SKKanGAS inh: 91*; GRIN3A LBD mod: 34*; CSC inhib: 17; Beta cell apopt: 1

What do the screens show for `Cc1cc(NC(=S)N(Cc2ccc(Cl)cc2)Cc2ccc(C(=O)O)cc2)ccc1Cl`?
Mdm2 MdmX PPI: 1; MPTP block: -3; SKKanGAS inh: 64*; GRIN3A LBD mod: -6; CSC inhib: 5; Beta cell apopt: -2

Results for COCCn1c(C)cc(/C=N/NC(=O)c2cc3ccccc3cc2O)c1C ?
Mdm2 MdmX PPI: 45; MPTP block: 3; GRIN3A LBD mod: 4; Beta cell apopt: 2

What do the screens show for `Cc1nc2ccccc2n1C(=O)N(C)C`?
Mdm2 MdmX PPI: 16; MPTP block: -1; SKKanGAS inh: 1; GRIN3A LBD mod: -1; Beta cell apopt: -6

What do the screens show for `O=C(NC(NC(=S)Nc1ccccc1C(=O)O)C(Cl)(Cl)Cl)c1ccccc1` (stereo not drawn)?
Mdm2 MdmX PPI: -35; MPTP block: 6; SKKanGAS inh: -2; GRIN3A LBD mod: 4; CSC inhib: 1; Beta cell apopt: 2

What do the screens show for `O=C1Nc2cc(C(=O)N3CCc4ccccc4C3)ccc2S/C1=C\c1ccccc1`?
Mdm2 MdmX PPI: 21; MPTP block: 2; SKKanGAS inh: 36; GRIN3A LBD mod: 0; CSC inhib: 118*; Beta cell apopt: 2

What do the screens show for `Cc1nn(Cc2ccccc2Cl)c(C)c1C(=O)NCc1ccco1`?
Mdm2 MdmX PPI: -37; MPTP block: -3; SKKanGAS inh: -5; GRIN3A LBD mod: -2; CSC inhib: 7; Beta cell apopt: 1

Results for O=C(CN1C(=O)c2cccc([N+](=O)[O-])c2C1=O)N1CCN(S(=O)(=O)c2ccccc2)CC1 ?
Mdm2 MdmX PPI: 1; MPTP block: 0; GRIN3A LBD mod: 3; CSC inhib: 3; Beta cell apopt: -1

What do the screens show for `O=C(N=C1SC2CS(=O)(=O)CC2N1c1ccc(Br)cc1)C1CCCO1` (stereo not drawn)?
Mdm2 MdmX PPI: -3; MPTP block: -3; SKKanGAS inh: 0; GRIN3A LBD mod: 1; CSC inhib: -7; Beta cell apopt: 1

Results for Cc1ccc(Nc2nc(N)c3ccccc3n2)cc1Cl ?
Mdm2 MdmX PPI: -208; MPTP block: 1; SKKanGAS inh: 9; GRIN3A LBD mod: 39*

High-throughput results deposited in PubChem by several laboratories.
